High-throughput results: PubChem, several laboratories
NPR1 activator = GC-A (human) enzyme activation; actives 0.14% (n = 370,000); AID 1671463; HEK293 GC-A cells, cGMP TR-FRET, EC30 ANP; 0% at EC30 ANP, 100% saturating ANP; activation, % at 10 µM; in the data active means activation above about 40%
NPR2 activator = GC-B (human) receptor activation; P20594; HEK293-GC-B cells, CNP EC30, cGMP TR-FRET; 0% at EC30 CNP, 100% saturating CNP; activation, % at 10 µM; actives 0.11% (n = 370,000); AID 1920062;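 active means activation at 10 µM reaching about 35% in either raw or pattern-adjusted values, limit read from the data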
Target sequence (P20594 whole entry, looked up): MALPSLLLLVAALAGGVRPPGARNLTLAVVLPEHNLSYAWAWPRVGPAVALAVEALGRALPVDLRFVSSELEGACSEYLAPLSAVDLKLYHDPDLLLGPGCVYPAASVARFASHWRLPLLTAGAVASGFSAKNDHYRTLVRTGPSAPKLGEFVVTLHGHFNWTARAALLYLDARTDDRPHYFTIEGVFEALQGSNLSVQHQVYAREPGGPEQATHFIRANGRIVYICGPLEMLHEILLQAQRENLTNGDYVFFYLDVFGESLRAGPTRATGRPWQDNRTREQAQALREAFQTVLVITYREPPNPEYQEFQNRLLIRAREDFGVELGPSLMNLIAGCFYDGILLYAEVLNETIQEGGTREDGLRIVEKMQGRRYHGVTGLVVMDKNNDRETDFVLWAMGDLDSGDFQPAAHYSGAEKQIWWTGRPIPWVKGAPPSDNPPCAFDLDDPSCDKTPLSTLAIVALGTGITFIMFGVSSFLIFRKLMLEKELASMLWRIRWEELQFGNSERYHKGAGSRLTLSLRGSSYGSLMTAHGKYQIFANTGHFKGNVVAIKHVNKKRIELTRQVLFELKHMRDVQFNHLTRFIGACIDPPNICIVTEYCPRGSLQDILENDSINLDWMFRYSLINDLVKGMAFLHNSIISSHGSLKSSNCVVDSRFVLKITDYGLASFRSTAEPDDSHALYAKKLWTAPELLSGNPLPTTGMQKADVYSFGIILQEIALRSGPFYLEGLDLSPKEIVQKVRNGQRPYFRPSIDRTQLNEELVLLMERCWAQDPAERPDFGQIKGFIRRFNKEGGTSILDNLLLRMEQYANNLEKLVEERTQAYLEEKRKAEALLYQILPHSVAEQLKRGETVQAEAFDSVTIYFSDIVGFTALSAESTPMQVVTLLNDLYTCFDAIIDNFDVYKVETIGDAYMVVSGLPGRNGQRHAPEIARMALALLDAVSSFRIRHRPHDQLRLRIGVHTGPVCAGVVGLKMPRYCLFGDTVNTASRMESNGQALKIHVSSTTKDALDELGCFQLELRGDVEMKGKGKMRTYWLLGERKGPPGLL
Myeloid diff MLP = myeloid differentiation induction; ER-HoxA9 myeloid progenitors, lysozyme-GFP differentiation, flow cytometry; calls only at 10 µM; actives 1% (n = 360,000); AID 624256;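 active means normalized GFP-positive differentiation at or above the plate's own cutoff, the solvent-only control mean plus 3 SD; inconclusive means no clear call, values can overlap the other calls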;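 further: cells exposed to compound for four days before flow analysis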
Exocytosis inh = lytic granule exocytosis inhibition | TALL-104 LAMP-1 surface exposure, flow cytometry; cells stimulated with thapsigargin and PMA | inhibition, % at 10 µM | actives 0.66% (n = 360,000);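 active means inhibition above about 55%, limit read from the data; inconclusive means no clear call, values can overlap the other calls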
Exocytosis CP01 = blocks lytic granule exocytosis; shares compounds with Exocytosis inh; actives 11% (n = 1,500); TALL-104 cells, LAMP-1 externalization, flow cytometry; stimulated with PMA plus thapsigargin; inhibition, % at 10 µM; in the data active means inhibition above about 60%;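 further: 0% = stimulated vehicle wells and 100% = unstimulated wells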
* marks the source's active call; other numbers are inactive results; i = inactive; ? = inconclusive; / = no result given. The list is not random: actives were taken first. Their share in the collection is about 1.8%.

SMILES | NPR1 activator | NPR2 activator | Myeloid diff MLP | Exocytosis inh | Exocytosis CP01
COc1ccc(-c2ccc(C(=O)NCc3ccccc3)c3occc23)c(C)c1 | -0.1 | 6.9 | i | 5.1 | /
CCC(=O)N1CCc2cc(Br)cc(S(=O)(=O)N(C)c3ccc(OC)cc3)c21 | -6.8 | 4.1 | i | 73.6* | -12.4
COC(=O)[C@@]1(Cc2ccccc2)[C@H]2C(=O)N(C)C(=O)[C@H]2[C@H]2CN=C(SCc3ccc(C)cc3)N21 | 0.8 | -0.7 | i | -4.4 | /
Nn1c(SCc2ccc([N+](=O)[O-])cc2)nnc1-c1n[nH]c2c1CCC2 | -2.5 | -12.3 | / | / | /
CCCCOCCCNC(=O)C[C@H]1C(=O)N(Cc2ccc(OC)cc2)C2=CCCCC[C@@]21C(=O)OC | -3.5 | -1.9 | / | / | /
CCOc1ccccc1CNC(c1ccccc1)c1ccccc1 | -25.7 | -9.6 | i | 59.2* | -4.9
COc1cc(NC(=O)c2cccc3c2C(=O)N(C2CCCCC2)C3)cc(OC)c1OC | 13.7 | 20.1 | ? | 93.5* | 12.1
CCCCCCCCN1C(=O)[C@H](CC(=O)NCCCC)C[C@@]2(C(=O)OC)CC(C)(C)CC=C12 | -2.9 | 2.8 | i | 4.7 | /
Cc1ccc(C(C)C)c(OCCNCc2ccccc2)c1 | -15.3 | -18.0 | i | 83.2* | -11.6
CC1(C(=O)NCc2ccccc2)CCC(=O)N1CCc1c[nH]c2ccccc12 (stereo not given) | -0.8 | -0.5 | i | -0.4 | /
Fc1cccc(-c2cncc(N3CCN(CCN4CCCC4)CC3)n2)c1 | -2.7 | 2.9 | i | 59.1* | -9.4
CCCC/C=C1/[C@@H](C(C)C)N(Cc2ccc3c(c2)OCO3)C2=N[C@H](c3ccccc3)CC(=O)N21 | -1.4 | -4.9 | / | / | /
COC(=O)[C@H](CC(C)C)N(Cc1cn(Cc2ccc(C)cc2)nn1)S(=O)(=O)c1ccccc1Br | 2.8 | 3.9 | / | / | /
Cc1ccc(-c2cc(C(=O)Nc3ccccn3)c3ccccc3n2)o1 | 12.1 | 1.5 | i | 87.9* | -9.4
OC1NC(=S)N(c2ccccc2)C1O (stereo not given) | 4.1 | 1.6 | i | 8.6 | /
Cc1ccc(C)c(S(=O)(=O)NCCCc2ccccc2)c1 | 2.4 | -2.5 | i | 58.4* | -13.5
COc1ccccc1N1C(=O)CC(Sc2n[nH]c(-c3cccc(C)c3)n2)C1=O (stereo not given) | -0.2 | 2.0 | i | 59.3* | 52.5
CCCCc1nc(N2CCN(C(=O)c3ccco3)CC2)c(C#N)c2c1CCCC2 | 7.4 | -3.7 | i | 79.4* | 21.9
COc1cc(NC(=O)c2cc(-c3ccccc3Cl)on2)cc(OC)c1OC | -1.6 | -7.0 | ? | 69.3* | -11.0
O=C(Nc1ccc(S(=O)(=O)Nc2ccccc2)cc1)c1ccc(CN2CCOCC2)cc1 | 0.5 | -1.7 | i | 75.7* | 9.4
Cc1onc(-c2ccccc2Cl)c1C(=O)N1CCC(Cc2ccccc2)CC1 | -0.9 | -4.2 | i | 84.3* | -11.6
Nc1nc2ncccc2cc1C(=O)C1=C(c2ccccc2)Cc2ccccc21 | 17.9 | 3.2 | / | / | /
CCOc1cccc(-c2nnc3n2N=C(c2cc(OC)ccc2OC)CS3)c1 | 13.2 | 12.2 | i | 75.1* | 7.1
CCCCc1ccc(NC(=O)CSc2nc(=O)n(CCN(CC)CC)c3c2CCC3)cc1 | -2.2 | 4.8 | i | 83.6* | 21.5
CCCc1cc(CN2CCOCC2)c(O)c(CN2CCOCC2)c1O | 4.1 | 1.9 | i | 78.7* | 28.5
SMILES | NPR1 activator | NPR2 activator | Myeloid diff MLP | Exocytosis inh | Exocytosis CP01
O=C(c1ccc2ccccc2c1)C1CCCN(C(=O)c2cccnc2)C1 (stereo not given) | 1.0 | 1.5 | i | 65.8* | -3.5
Cc1cccn2c(=O)c(/C=C(\C#N)C(=O)NCc3ccco3)c(N3CCCCCC3)nc12 | 0.1 | 1.5 | i | 18.9 | /
COc1ccc(OC)c(/C=C/C(=O)N2CCCc3ccccc32)c1 | -5.2 | 0.8 | i | -0.8 | /
COc1cc(C(C)=O)ccc1OCCN1CCC(Cc2ccccc2)CC1 | -7.0 | -3.7 | i | 56.5* | -12.9
COc1cccc(C(=O)Nc2ccccc2N2CCCC2)c1 | -2.4 | 2.2 | i | 5.7 | /
C=CCCC(=O)N[C@H]1CC[C@@]23CCCN2C(=O)CCC[C@H]3[C@H]1C | 1.6 | 0.1 | / | / | /
CC(C)Oc1ccc(S(=O)(=O)N2CCCCCC2)c2ccccc12 | -1.6 | -1.1 | / | / | /
COc1ccc(C(C)=O)cc1CN(c1ccccc1OC)S(=O)(=O)c1cccs1 | -21.2 | -9.1 | i | 91.9* | -5.7
COC(=O)[C@H]1C[C@@]2(c3ccccc3)c3ccccc3N(S(=O)(=O)c3ccccc3)[C@H]2N1 | -17.9 | -10.9 | / | / | /
CC1=C(C(=O)N2CCOCC2)CC(CC(=O)NC2CCCCC2)C(=O)N1Cc1ccc(C(C)(C)C)cc1 (stereo not given) | -2.1 | 3.9 | i | 5.3 | /
C/C(=N/NC(=O)Cc1cccs1)c1cccc([N+](=O)[O-])c1 | -0.6 | -1.9 | / | / | /
COc1cc2c(cc1OC)CN(c1ccc([N+](=O)[O-])cc1Cl)CC2 | 15.1 | 0.2 | ? | 69.6* | -8.3
N#Cc1ccc(C=NN2CCCCCC2)cc1 | 6.1 | 1.4 | i | -13.4 | /
COc1cc(F)ccc1-c1csc(C(C)(O)c2ccccc2)n1 (stereo not given) | 1.8 | -8.8 | i | -6.1 | /
Cc1ccc2c(CN(C)Cc3ccc(Cl)cc3Cl)cc(=O)oc2c1 | -4.7 | -5.8 | i | 66.6* | -9.4
CC(CCN1CCN(c2ccc(F)cc2)CC1)c1ccccc1 (stereo not given) | 3.0 | -4.8 | i | 56.6* | -12.3
O=C(NCc1cccc(Cl)c1)c1cccc2c(-c3cccnc3)coc12 | 1.6 | 10.6 | i | -0.5 | /
Cc1nnc(N2CCCC(C(=O)NCc3cccc(F)c3)C2)c2nn(-c3ccccc3)c(C)c12 (stereo not given) | -0.3 | -5.5 | i | 51.4 | /
COc1ccccc1CNC(=O)c1sccc1-c1ccccc1 | -5.7 | -6.4 | i | 66.5* | -13.2
Cn1c(NCC(O)c2ccccc2)nc2c1c(=O)n(Cc1ccc(Cl)c(Cl)c1)c(=O)n2C (stereo not given) | 7.8 | 19.8 | i | 92.2* | 14.3
CCOC(=O)c1nnc(-c2ccccc2)nc1Sc1ccccc1Cl | -0.2 | -12.1 | i | 101.5* | 75.6*
COc1ccc(-c2cc(-c3nnc(SCC(=O)Nc4nccs4)n3N)[nH]n2)cc1 | -1.7 | -5.7 | / | / | /
O=C1Nc2ccccc2C12Nc1ccccc1-c1nc3ccccc3n12 (stereo not given) | -19.9 | -6.7 | i | 55.8* | -3.1
CC(C)c1nc(N2CCN(C(=O)c3ccco3)CC2)c(C#N)c2c1COC(C)(C)C2 | 0.5 | 3.0 | i | 15.8 | /
CCOC(=O)c1c(CN2CCN(C)CC2)n(-c2ccccc2)c2cc(Br)c(O)cc12 | -33.3 | -21.2 | i | 59.0* | -6.3
